# aSyn yeast inh: qHTS of alpha-syn Inhibitors; Potency, µM (doses to about 46.1 µM), without a hit: top-dose growth rescue (activation), most hits filed as activators; Yeast expressing alpha-synuclein, growth rescue, BacTiter-Glo, 24 h; hit rate 0.14% among 370,000; also: % of control where 0% means no effect; nearly all actives have a fitted effect of over 65% in size
#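 Rescue of yeast growth: cells expressing toxic alpha-synuclein, induced in galactose at OD600 0.02, incubated with compound 24 h at 30 C. ATP luminescence quantified growth; inhibitors of toxicity appear as activators.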
# FUS suppressor: qHTS for Suppressors of FUS Proteinopathy: Primary screen using FUS-linked yeast assay | S. cerevisiae FUS-expressing, growth rescue, OD600, 24 h | Potency, µM (top dose mostly 76.6 µM), usual class: activators | hit rate 0.24% among 390,000;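 also: plate controls were DMSO vehicle for no effect and reference control for full effect; nearly all actives have a fitted effect of over 55% in size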
#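 Cultures pregrown in 2.5% raffinose medium are shifted to minimal medium containing 2% galactose to express toxic FUS. Compounds are tested at several concentrations. After 24hr at 30C, growth is quantified at 600 nm absorbance.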
# TDP-43 yeast inh: qHTS of TDP-43 Inhibitors; Potency, µM (doses to about 46.1 µM), without a hit: at the highest dose growth rescue (activation), most hits filed as activators; AID 652104, 2013; TDP-43 expressing yeast growth rescue, BacTiter-Glo, 24 h; hit rate 1.8% among 410,000; also: % of control where 0% means no effect; nearly all actives have a fitted effect of over 50% in size
#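 Luminescence from BacTiter-Glo reports growth of TDP-43-expressing yeast after 24 hr at 30 deg C with compound. Cells were raffinose-pregrown to mid-log, then seeded in galactose medium at OD600=0.02.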
# BCR signal inh: qHTS Assay to Find Inhibitors of Chronic Active B-Cell Receptor Signaling; Potency, µM (series often up to 46.1 µM), for inactives: at the highest dose activity change, negative = inhibition, usual class: inhibitors; hit rate 0.05% among 340,000; ABC-DLBCL IkBa-CBG/CBR reporter, luminescence ratio, 4 h; active = well fitted inhibition curve with a large enough effect in the signal ratio, with a control signal flat, not every such curve was filed as active; inconclusive = small, poorly fitted or top-dose-only effect, or effect the other way, or a change in a side signal; the % refers to the signal ratio;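 also: plate controls were basal doxycycline-induced cells for no effect and cells given 10 µM MG132 for full effect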
#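 TMD8 human ABC-DLBCL cells with doxycycline-inducible IκBα–green luciferase fusion and unfused red luciferase, in 0.5% FBS medium; compounds up to 46 uM, 4 h at 37C. Green/red luminescence ratio, filter-overlap corrected, fitted to concentration-response curves.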
# uPA generation: qHTS for Inhibitors of Cell Surface uPA Generation | cell surface uPA generation assay, qHTS | Potency, µM (series often up to 38.3 µM), inactives show at the top dose activity change, negative = inhibition, actives largely listed as inhibitors | hit rate 0.31% among 330,000; active = well fitted inhibition curve with a large enough effect; inconclusive = small, poorly fitted or top-dose-only effect; inactive = no such curve, though single readings can be large or run the other way; tested in mouse RAW 264.7 cells; also: % is scaled to controls: 0 for no effect and ±100 for the full control effect; nearly all actives have a fitted effect of over 55% in size
# Abeta rescue: qHTS for compounds that reverse cellular toxicity of Amyloid beta (A-beta) peptide in yeast: Primary Screen; hit rate 0.063% among 410,000; yeast expressing A-beta42, growth rescue, OD600, 48 h; response scale: 0% DMSO, 100% iron-clioquinol control; AID 1347071, 2019; Potency, µM (series often up to 46.1 µM), hits mostly activators; also: nearly all actives have a fitted effect of over 55% in size
#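 Yeast growth medium received pinned compounds, then yeast cells expressing toxic A-beta were added; plates incubated at 30 C for 48 hr. Growth read as absorbance at 600 nm, normalized to DMSO and equimolar FeCl3 plus clioquinol controls.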
# * marks the source's active call; other numbers are inactive results; i = inactive; ? = inconclusive; . = no result given; [ ] = another dose, or the depositor's remark. Rows were chosen to be rich in hits. Some 2.3% of all compounds tested hit in one or more screens of this group. Unless noted, calls follow the shape of the dose curve; as a rule, active = well fitted curve in the direction sought with a large enough effect; inconclusive = small, poorly fitted or top-dose-only effect, or another doubt; inactive = no such curve, though single readings can be large; an effect the other way counts as inactive or inconclusive. Potency is read from the fitted curve at half-maximal effect.
SMILES,aSyn yeast inh,FUS suppressor,TDP-43 yeast inh,BCR signal inh,uPA generation,Abeta rescue
CCC(c1nnnn1-c1ccc2c(c1)OCCO2)N1CCC(n2c(=O)[nH]c3ccccc32)CC1 (stereo unspecified),-13%,i,16%,.,.,i
CC(=O)OCC12CC(OC(=O)CC(C)C)C(C)=CC1OC1C(O)C(OC(C)=O)C2(C)C12CO2 (stereo unspecified),?,.,1.8µM*,.,-13%,i
Cc1nn(-c2nccs2)c2c1C(=O)CC(C)(C)C2Br (stereo unspecified),-1%,i,14µM*,.,?,i
CCC(=NCCO)c1c(O)n(C2CCCCC2)c(=O)[nH]c1=O,0%,i,25%,0%,1%,i
COC(=O)C1=C(c2ccc(-c3ccccc3)c(F)c2)C[C@@H]2CC[C@H]1N2C(=O)NC1CC1,-9%,i,20µM*,?,-26%,i
COC(=O)C1=C(c2ccc(-c3ccccc3)c(F)c2)C[C@@H]2CC[C@H]1N2C(=O)NC(C)C,4%,?,?,?,?,i
COc1cccc2sc3ccc(C#Cc4ccc(N)cc4)cc3c(=O)c12,1%,32µM*,-2%,?,-12%,i
O=C1CC(N2CCC(n3c(=O)[nH]c4ccccc43)CC2)C(=O)N1Cc1ccccc1 (stereo unspecified),-14%,i,0%,-10%,-5%,i
CC(=O)O/C(=C1\CC2C3CC=C4CC(OC(C)=O)CCC4(C)C3CCC2(C)C1=O)C(F)(F)F (stereo unspecified),13µM*,.,?,.,-2%,i
CCC1CCCCN1S(=O)(=O)c1ccc(NC(=O)c2ccncc2)cc1 (stereo unspecified),4%,.,29%,?,?,i
O=C(Nc1cccc(-c2csc(Nc3ccccc3)n2)c1)c1ccccc1,-22%,i,6.3µM*,?,?,i
CCCCC[C@@H]1CCCCC[C@H](O)C[C@H](O)[C@@H](O)/C=C/C(=O)O1,8%,i,0%,.,.,i
CC(C)Oc1cc(-n2c(=S)[nH]c3ccccc3c2=O)c(Cl)cc1Cl,-5%,i,10µM*,?,-5%,i
COc1ccc(-c2noc(=O)n2Cc2cc(C)ccc2C)cc1,30%,i,18µM*,14%,?,i
CSCCC(c1nnnn1-c1ccc2c(c1)OCCO2)N1CCC(n2c(=O)[nH]c3ccccc32)CC1 (stereo unspecified),1%,25µM*,12%,.,.,i
O=[N+]([O-])/C=C1\NCCN1Cc1ccc(Cl)nc1,0%,i,-15%,4%,1%,i
CCCCn1c(O)c(C(CC)=NCCCn2ccnc2)c(=O)[nH]c1=O,-1%,i,-6%,12%,-4%,i
COc1cc(-n2c(=S)[nH]c3ccccc3c2=O)c(Cl)cc1Cl,-2%,i,?,0%,-8%,i
O=[N+]([O-])NC1=NCCN1Cc1ccc(Cl)nc1,0%,i,0%,-7%,1.1µM*,i
COC(=O)COc1ccc(/C=C2\C(=O)NC(=S)N(c3ccc(C)cc3)C2=O)cc1OC,0%,i,16%,-2%,-5%,i
COc1ccc(Cl)cc1NC(=O)CCn1c(=O)oc2ccccc21,8%,i,13µM*,-2%,3%,i
CN1C(=O)C(c2ccccc2)C(=O)N(C)C1=O,-9%,i,-34%,.,0%,?
C[C@]12CC[C@H]3C(=CCc4cc(O)ccc43)[C@@H]1CCC2=O,2%,i,10µM*,?,?,i
CC(=O)O[C@H]1CC[C@@]2(C)C(=CC[C@@H]3[C@@H]2CC[C@]2(C)C(=O)CC[C@@H]32)C1,?,i,?,-23%,-5%,i
O=C1c2ccccc2S(=O)(=O)c2cc(C(=O)N3CCN(c4c(Cl)cncc4Cl)CC3)ccc21,0%,20µM*,13µM*,.,-15%,i
SMILES,aSyn yeast inh,FUS suppressor,TDP-43 yeast inh,BCR signal inh,uPA generation,Abeta rescue
COP(=S)(OC)SCN1C(=O)c2ccccc2C1=O,9%,i,0%,1%,-11%,i
Cc1nc2ccccc2c(=O)n1-c1nccs1,-12%,i,28%,.,.,i
CCC(=NCc1ccc2c(c1)OCO2)c1c(O)n(C2CCCCC2)c(=O)[nH]c1=O,1%,i,20µM*,?,-11%,i
C=C(COC(=O)CCC(=O)O)CC1CC(O)[C@]2(C)OC3CC4OC5C[C@]6(C)O[C@]7(C)CCC8OC9C[C@]%10(C)OC%11C(C)=CC(=O)OC%11CC%10OC9C[C@@H](C)C8OC7CC6O[C@]5(C)C/C=C\C4OC3CC2O1 (stereo partly specified),-1%,7.1µM*,14%,2%,14%,i
CCCNC(=O)N1[C@H]2CC[C@@H]1C(C(=O)OC)=C(c1ccc(Cl)c(C(F)(F)F)c1)C2,5%,i,17%,-8%,-5%,?
COc1ccc(Nc2nc(N)nc(CSc3nc4ccccc4s3)n2)cc1,.,?,20µM*,.,.,i
CN(CC(=O)Nc1ccccc1C(F)(F)F)C(=O)Cn1c(=O)oc2ccccc21,0%,i,25%,?,-4%,i
N#Cc1ccccc1Cn1cc(C(=O)C2CC2)c2ccccc21,11%,i,20µM*,-2%,3%,i
CCOc1cc(C(=O)N2CCC3(CC2)OCCO3)cc(OCC)c1OCC,0%,i,-12%,-22%,-1%,i
O=C(Nc1cc[c]([Sb](=[O])([OH])[OH])cc1)c1ccccc1,0%,.,.,.,.,.
Cc1ccc2c(c1)c(C1=c3ccccc3=NC1=O)c(O)n2C,3%,i,?,?,?,i
Cc1ccc(OCC(=O)N2CCN(Cc3ccc4c(c3)OCO4)CC2)cc1C,8%,i,-10%,-6%,-1%,i
CCC(=O)c1cn(Cc2ccccc2C#N)c2ccccc12,5%,i,25µM*,-2%,1%,i
CNS(=O)(=O)c1ccc(N=Cc2c(O)n(-c3cccc(C)c3)c(=O)[nH]c2=O)cc1,-4%,i,-17%,7%,0%,i
CCN(CC)C(=O)c1ccc(NC(=O)Nc2ccccc2F)cc1,-57%,i,-68%,?,4.5µM*,i
C=CCn1c(O)c(C=NCCN2CCNCC2)c(=O)[nH]c1=O,-4%,i,-16%,-2%,-3%,i

# Assay outcomes from PubChem.
